Structures are written as SMILES. Calls of active or inactive are those of the source. A call without a number means that no potency is given here. Calls come from the whole dose curve; as a rule, active = well fitted activation curve with a large enough effect in the repeat runs; inconclusive = weak or mixed curves; inactive = flat fitted curve, though single readings scatter.

From PubChem BioAssay (Tox21) come the findings set out here.

This experiment is described as follows: A CellTox Green Cytotoxicity Assay to monitor cytotoxicity in HEK293 cells - 0 hour (AID 1224869). Note: nearly all actives have a fitted effect of over 50% in size. The note with it: CellTox Green fluorescence; series mostly up to 76.8 µM. In outline: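 Read-out: fluorescence of a cell-impermeant cyanine dye staining DNA of dead cells, proportional to cytotoxicity. HEK293, 600 cells/well with reagent, compound (23 nL DMSO) added after 5 h; reads at 0, 8, 16, 24, 32, 40 h.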
Take `CNC(=O)N(c1ccccc1)c1ccccc1`: the Potency result was “inactive”.
Regarding `CC1(C)C(=O)N(Br)C(=O)N1Cl`, the Potency result was “inactive”.
As for `NC(=O)Nc1ccc(Cl)cc1`, the Potency result is “inactive”.
For the compound `OC/C(Br)=C(\Br)CO`, the Potency result is “inactive”.
Still for that read-out and setting: for `CC1=CC(=O)CC(C)(C)C1(O)/C=C/C(C)=C\C(=O)O` (centres undefined) the value was “inactive”.
Consider `CCCOC(=O)c1ccc(N)cc1`, for which the Potency result was “inactive”.
With `CCCCC(CC)CNCC(CC)CCCC` (centres undefined), the Potency entry was “inactive”.
Turning to `O=C(CCC1CCN(Cc2ccccc2)CC1)c1ccc2c(c1)NCCCC2`, the Potency entry was “inactive”.
Take `CC(=O)OCC(=O)[C@H]1CC[C@H]2[C@@H]3CCC4=CC(=O)CC[C@]4(C)[C@H]3CC[C@]12C`: the Potency result is “inactive”.
`COC(=O)c1cc(Cl)ccc1NS(=O)(=O)C(F)(F)F`: the Potency entry was “inactive”.
With `CCOC(=O)c1ccccc1OC`, the Potency result was “inactive”.
Still for that read-out and setting: for `CO[C@H]1O[C@H](CO)[C@@H](O)[C@H](O)[C@H]1O` the value was “inactive”; for `O=C(/C=C/c1ccccc1)OCCCc1ccccc1`, “inactive”.
In the case of `C=CCCCCCCCCCCCCCCCC`, the cytotoxicity was -3.01% [at 6.97 µM] (inactive).
As for `CCCCC(=O)O[C@]1(C(=O)CO)CC[C@H]2[C@@H]3CCC4=CC(=O)CC[C@]4(C)[C@H]3[C@@H](O)C[C@@]21C`, the Potency result was “inactive”.
Take `NC(=O)N(O)[C@@H]1C=C[C@H](Oc2cccc(Oc3ccc(F)cc3)c2)C1`: the Potency result was “inactive”.
The same measure, in the same setting: as for `N#C[C@@H]1C[C@@H]2C[C@@H]2N1C(=O)[C@@H](N)C12CC3CC(CC(O)(C3)C1)C2`, the entry is “inactive”; as for `O=Cc1c(Cl)cccc1Cl`, “inactive”; as for `CC1(C)O[C@@H]2C[C@H]3[C@@H]4CCC5=CC(=O)C=C[C@]5(C)[C@H]4[C@@H](O)C[C@]3(C)[C@]2(C(=O)CO)O1`, “inactive”.
